According to PubChem BioAssay (Tox21):
Inconclusive results are not listed. Active and inactive are the calls of the source. Unless noted, calls follow the shape of the dose curve; as a rule, active = well fitted curve in the direction sought with a large enough effect in the repeat runs; inconclusive = weak or mixed curves; inactive = no such curve, though single readings can be large; an effect the other way counts as inactive or inconclusive.

Columns and labels:
[1] = qHTS assay to identify small molecule agonists of the estrogen receptor alpha (ER-alpha) signaling pathway in the presence of an antagonist - cell viability counter screen (AID 1259386);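 also: series mostly up to about 92 µM; cells exposed to compounds for 22 h at 37 °C before the viability read; nearly all actives have a fitted effect of over 30% in size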
Procedure, shortened: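 Cytotoxicity was measured in parallel with the ERE-luciferase agonist screen, in the same wells. The cells were VM7Luc4E2, which endogenously express ER-alpha, and treatment was with compounds plus 10.0nM ICI-182,780 for 22hr.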

[2] = molecular target: Progesterone receptor (Homo sapiens) (UniProt P06401); experiment: qHTS assay to identify small molecule agonists of the progesterone receptor (PR) signaling pathway (AID 1346784; calls by dose curve; also: nearly all actives have a fitted effect of over 30% in size)
Chain of Progesterone receptor (Homo sapiens) (P06401 whole entry, looked up): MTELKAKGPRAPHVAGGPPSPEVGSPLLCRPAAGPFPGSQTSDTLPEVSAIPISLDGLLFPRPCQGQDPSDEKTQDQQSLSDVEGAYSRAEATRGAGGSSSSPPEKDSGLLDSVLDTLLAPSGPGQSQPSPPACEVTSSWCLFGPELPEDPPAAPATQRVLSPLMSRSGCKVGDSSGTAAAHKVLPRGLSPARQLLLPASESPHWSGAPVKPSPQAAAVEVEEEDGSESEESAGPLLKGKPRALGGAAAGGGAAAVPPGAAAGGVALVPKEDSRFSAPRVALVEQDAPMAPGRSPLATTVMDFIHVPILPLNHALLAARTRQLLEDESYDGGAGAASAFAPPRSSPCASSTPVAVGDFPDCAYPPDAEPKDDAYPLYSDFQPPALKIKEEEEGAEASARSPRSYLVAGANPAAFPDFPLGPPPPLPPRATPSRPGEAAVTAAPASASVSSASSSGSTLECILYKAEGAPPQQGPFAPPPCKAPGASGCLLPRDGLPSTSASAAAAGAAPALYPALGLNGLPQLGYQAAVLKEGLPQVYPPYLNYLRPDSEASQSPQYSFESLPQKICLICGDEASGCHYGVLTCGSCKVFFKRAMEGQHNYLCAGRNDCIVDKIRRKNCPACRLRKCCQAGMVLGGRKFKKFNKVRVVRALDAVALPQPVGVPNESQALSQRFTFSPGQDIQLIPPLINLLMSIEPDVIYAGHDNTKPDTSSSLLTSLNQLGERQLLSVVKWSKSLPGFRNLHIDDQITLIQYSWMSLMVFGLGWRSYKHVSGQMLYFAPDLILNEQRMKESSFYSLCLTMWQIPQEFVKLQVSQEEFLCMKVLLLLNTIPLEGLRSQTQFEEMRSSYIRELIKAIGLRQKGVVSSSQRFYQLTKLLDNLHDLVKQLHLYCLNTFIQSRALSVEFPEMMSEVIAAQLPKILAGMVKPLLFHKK
Procedure, shortened: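 PR-UAS-bla HEK 293T cells (beta-lactamase reporter under UAS) in 2% charcoal-stripped FBS, dosed with 23 nL compound after 6 hr, incubated 16hr at 37C. LiveBLAzer B/G FRET substrate added, fluorescence read after 2 hours.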

[3] = molecular target: Progesterone receptor (Homo sapiens) (UniProt P06401); experiment: qHTS assay to identify small molecule antagonists of the progesterone receptor (PR) signaling pathway (AID 1346795; active = well fitted inhibition curve with a large enough effect in the signal ratio in the repeat runs, not every such curve was filed as active; the % refers to the signal ratio)
Procedure, shortened: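 PR-UAS-bla HEK293T cells with beta-lactamase reporter under UAS control, in 2% charcoal-stripped FBS, treated with compounds plus 1 nM promegestone (R5020, final) for 16 hr at 37C. Read-out: FRET beta-lactamase substrate fluorescence after 2 hr at room temperature.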

[4] = qHTS assay to identify small molecule antagonists of the progesterone receptor (PR) signaling pathway - cell viability counter screen (AID 1346798); also: series mostly up to about 92 µM; nearly all actives have a fitted effect of over 50% in size
Procedure, shortened: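 PR-UAS-bla HEK293T cells, 3,000/well in 2% charcoal-stripped FBS medium, dosed with compounds plus R5020 agonist and incubated 16 h at 37C. Viability then measured in the same wells by CellTiter-Glo luminescence after 30 min at RT.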

[5] = qHTS assay to identify small molecule agonists of the progesterone receptor (PR) signaling pathway - cell viability counter screen (AID 1346799; calls by dose curve; also: nearly all actives have a fitted effect of over 45% in size)
Procedure, shortened: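 Counter screen in the PR-UAS-bla HEK293T wells (2% charcoal-stripped FBS, 16 h compound exposure at 37 C) after the bla read. CellTiter-Glo added, 30 min at room temperature, luminescence read as cell viability.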

[6] = qHTS assay to identify small molecule antagonists of the TGF-beta/Smad signaling pathway - cell viability counter screen (AID 1346824); also: nearly all actives have a fitted effect of over 50% in size
Procedure, shortened: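 SBE-bla HEK 293T cells, incubated overnight, then compound plus 0.25 ng/mL TGF-beta1 (stock added) for 5 hr at 37 C. Viability was read in the same wells by CellTiter-Glo luminescence after 30 min at room temperature.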

[7] = qHTS assay to identify small molecule agonists of the TGF-beta/Smad signaling pathway (AID 1346859; active = well fitted activation curve with a large enough effect in the signal ratio in the repeat runs, not every such curve was filed as active; the % refers to the signal ratio; also: series mostly up to about 77 µM)
Procedure, shortened: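 SBE-bla HEK293T cells plated overnight, then compound exposure for 5 h at 37 C. Beta-lactamase reporter read with LiveBLAzer B/G FRET substrate after 2 h at room temperature, fluorescence at 405 nm excitation, 460/530 nm emission.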

[8] = molecular target: Thyrotropin-releasing hormone receptor (Homo sapiens) (UniProt P34981); experiment: qHTS assay to identify small molecule antagonists of the thyrotropin-releasing hormone receptor (TRHR) signaling pathway (AID 1346877; active = well fitted inhibition curve with a large enough effect in the repeat runs, not every such curve was filed as active; also: series mostly up to about 51 µM)
Chain of Thyrotropin-releasing hormone receptor (Homo sapiens) (P34981 whole entry, looked up): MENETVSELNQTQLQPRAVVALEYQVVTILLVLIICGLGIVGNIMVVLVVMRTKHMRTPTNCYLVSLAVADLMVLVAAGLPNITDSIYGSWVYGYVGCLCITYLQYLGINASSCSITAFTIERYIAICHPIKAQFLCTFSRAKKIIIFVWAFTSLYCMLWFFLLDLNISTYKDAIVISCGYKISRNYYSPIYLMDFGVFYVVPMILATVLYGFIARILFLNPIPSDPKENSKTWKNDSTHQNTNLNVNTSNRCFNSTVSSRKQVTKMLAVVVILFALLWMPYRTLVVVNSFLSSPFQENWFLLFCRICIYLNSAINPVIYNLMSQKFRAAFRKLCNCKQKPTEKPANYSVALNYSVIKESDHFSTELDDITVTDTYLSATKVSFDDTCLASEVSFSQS
Procedure, shortened: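 Antagonism is measured as suppression of the calcium response to 1 nM TRH in TRHR-HEK293 cells that have been dye-loaded for 2 h at 37 °C after overnight plating. Each compound is tested at 15 concentrations in triplicate.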

[9] = molecular target: Thyrotropin-releasing hormone receptor (Homo sapiens) (UniProt P34981); experiment: qHTS assay to identify small molecule agonists of the thyrotropin-releasing hormone receptor (TRHR) signaling pathway (AID 1346891; calls by dose curve; also: series mostly up to about 58 µM)
Procedure, shortened: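 HEK293 cells expressing TRHR plated 18 h at 37 C/5% CO2, calcium dye-loaded 2 h at 37 C, then compound added (agonist mode); kinetic calcium fluorescence read 3 min at 1 s intervals; 15 concentrations in triplicate.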

[10] = Human pregnane X receptor (PXR) small molecule agonists, qHTS cell viability counter screen (AID 1346977); also: nearly all actives have a fitted effect of over 50% in size
Procedure, shortened: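 PXR-Luc HepG2 cells (2,000/well, 5% charcoal-stripped FBS) preincubated 5 hr, then exposed to compounds 24 hr at 37 C. Viability read in the same wells by CellTiter-Fluor fluorescence, reagent added at 23 hr, 1 hr incubation.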

[11] = Caspase-3/7 induction in HepG2 cells by small molecules, qHTS assay (AID 1346978); also: nearly all actives have a fitted effect of over 15% in size
Procedure, shortened: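 Wild-type HepG2 cells, 2,000/well, settled 5 hr at 37 C and 5% CO2, then compound-treated for 17 hr; caspase-3/7 activity read by luminescent Caspase-Glo 3/7 after 30 min at room temperature.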

[12] = Caspase-3/7 induction in CHO-K1 cells by small molecules, qHTS assay (AID 1346980); also: nearly all actives have a fitted effect of over 15% in size
Procedure, shortened: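 Wild-type CHO-K1 cells exposed to compounds for 17hr at 37 C, 5% CO2. Caspase-3/7 activity then measured by Caspase-Glo 3/7 luminescence after 30min at room temperature.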

[13] = molecular target: Acetylcholinesterase (Homo sapiens) (UniProt P22303); experiment: Acetylcholinesterase (AChE) small molecule antagonists: colormetric cell-based qHTS assay (AID 1347395; calls by dose curve; also: nearly all actives have a fitted effect of over 30% in size)
Chain of Acetylcholinesterase (Homo sapiens) (P22303 whole entry, looked up): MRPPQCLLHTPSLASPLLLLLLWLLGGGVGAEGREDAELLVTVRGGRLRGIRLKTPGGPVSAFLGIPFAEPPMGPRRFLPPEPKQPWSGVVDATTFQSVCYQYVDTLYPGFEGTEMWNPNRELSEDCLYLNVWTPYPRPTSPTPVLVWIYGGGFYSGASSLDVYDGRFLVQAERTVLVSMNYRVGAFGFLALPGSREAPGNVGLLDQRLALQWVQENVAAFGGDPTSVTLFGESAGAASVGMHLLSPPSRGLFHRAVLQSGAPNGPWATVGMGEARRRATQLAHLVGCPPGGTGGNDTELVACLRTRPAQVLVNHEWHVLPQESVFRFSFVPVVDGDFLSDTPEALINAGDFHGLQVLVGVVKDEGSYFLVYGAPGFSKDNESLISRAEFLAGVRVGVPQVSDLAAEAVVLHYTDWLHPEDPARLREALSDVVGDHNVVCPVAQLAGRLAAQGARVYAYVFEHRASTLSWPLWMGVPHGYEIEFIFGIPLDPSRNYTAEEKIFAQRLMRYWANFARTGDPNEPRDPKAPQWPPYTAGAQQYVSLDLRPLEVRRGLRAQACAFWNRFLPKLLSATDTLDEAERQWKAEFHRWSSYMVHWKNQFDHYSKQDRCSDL
Procedure, shortened: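 SH-SY5Y cells attached overnight, exposed to compound 30 min at 37 C, then given DTNB/acetylthiocholine; after 90 min at 37 C, colorimetric thiocholine read gives cellular AChE activity.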

[14] = qHTS assay to identify small molecule agonists of the TGF-beta/Smad signaling pathway - cell viability counter screen (AID 1346829); also: top concentration of the series differs between compounds; nearly all actives have a fitted effect of over 45% in size
Procedure, shortened: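 After overnight seating at 37 C and 5% CO2, reporter cells got compounds for 5 hr and FRET substrate for 2 hr; cell viability then came from CellTiter-Glo luminescence.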

[15] = Caspase-3/7 induction in CHO-K1 cells by small molecules, qHTS cell viability counter screen (AID 1346979); also: nearly all actives have a fitted effect of over 35% in size
Procedure, shortened: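 Wild-type CHO-K1 cells (1,500/well) treated with compound after 5 h plating; after 16 h at 37C, viability read as CellTiter-Fluor fluorescence following 1 h reagent incubation, in the same wells as the caspase read.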

[16] = Caspase-3/7 induction in HepG2 cells by small molecules, qHTS cell viability counter screen (AID 1346981); also: series mostly up to about 92 µM; nearly all actives have a fitted effect of over 30% in size
Procedure, shortened: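 Cell viability is measured as a cytotoxicity counter screen alongside the Caspase-Glo 3/7 readout in identical wells. Wild-type HepG2 cells are treated with test compounds for 16 hr at 37 C before CellTiter-Fluor addition and a 1-hr incubation.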

[17] = molecular target: Nuclear receptor subfamily 1 group I member 2 (Homo sapiens) (UniProt O75469); experiment: Human pregnane X receptor (PXR) small molecule agonists, qHTS assay (AID 1346982); also: nearly all actives have a fitted effect of over 35% in size
Chain of Nuclear receptor subfamily 1 group I member 2 (Homo sapiens) (O75469 whole entry, looked up): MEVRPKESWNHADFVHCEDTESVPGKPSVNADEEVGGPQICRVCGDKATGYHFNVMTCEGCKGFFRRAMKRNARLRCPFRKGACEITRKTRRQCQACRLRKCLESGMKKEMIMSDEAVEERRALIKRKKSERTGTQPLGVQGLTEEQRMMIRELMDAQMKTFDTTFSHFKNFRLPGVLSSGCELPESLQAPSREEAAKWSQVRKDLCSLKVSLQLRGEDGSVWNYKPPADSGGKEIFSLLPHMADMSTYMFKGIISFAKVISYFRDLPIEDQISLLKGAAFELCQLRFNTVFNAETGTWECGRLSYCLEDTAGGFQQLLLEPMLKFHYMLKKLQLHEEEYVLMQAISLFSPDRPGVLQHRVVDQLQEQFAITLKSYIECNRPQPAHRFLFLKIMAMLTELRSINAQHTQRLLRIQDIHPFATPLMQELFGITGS
Procedure, shortened: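 Cells: HepG2 stably carrying PXR-Luc. Medium held 5% charcoal-stripped FBS. Compounds in DMSO added after 5 hr plating, incubated 24 hr, then luminescence quantified with ONE-Glo.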

[18] = molecular target: Nuclear receptor subfamily 1 group I member 2 (Rattus norvegicus) (UniProt Q9R1A7); experiment: Rat pregnane X receptor (rPXR) activation by small molecules, qHTS assay (AID 1346983); settings: rPXR luciferase reporter cells, One-Glo luminescence, 24 h; max activation: stronger effect = higher value; also: nearly all actives have a fitted effect of over 20% in size
Chain of Nuclear receptor subfamily 1 group I member 2 (Rattus norvegicus) (Q9R1A7 whole entry, looked up): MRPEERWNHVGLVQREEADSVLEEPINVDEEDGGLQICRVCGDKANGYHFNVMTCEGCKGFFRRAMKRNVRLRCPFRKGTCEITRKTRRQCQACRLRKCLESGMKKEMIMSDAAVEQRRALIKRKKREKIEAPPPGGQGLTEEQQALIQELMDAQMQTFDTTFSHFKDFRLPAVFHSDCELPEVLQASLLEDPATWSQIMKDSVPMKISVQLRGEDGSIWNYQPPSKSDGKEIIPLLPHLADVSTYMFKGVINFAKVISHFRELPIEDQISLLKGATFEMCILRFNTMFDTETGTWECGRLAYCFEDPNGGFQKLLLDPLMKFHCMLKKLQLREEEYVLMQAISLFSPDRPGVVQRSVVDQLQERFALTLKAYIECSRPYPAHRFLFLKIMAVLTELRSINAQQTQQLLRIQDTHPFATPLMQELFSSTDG
Procedure, shortened: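 Cell-based rPXR activation assay: rPXR cells, 2,000 per well, rested 5hr at 37 C, then exposed to compounds in DMSO for 24 hr at 37 C. Luciferase activity read by One-Glo luminescence after 30 min at room temperature.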

[19] = molecular target: Nuclear receptor subfamily 1 group I member 2 (Homo sapiens) (UniProt O75469); experiment: CYP3A4 induction through human pregnane X receptor (PXR) by small molecules, qHTS assay (AID 1346984); also: nearly all actives have a fitted effect of over 40% in size
Procedure, shortened: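 Quantitative HTS in DPX-2 cells, i.e. HepG2 transfected with PXR response element and CYP3A4-promoter luciferase. Compounds in DMSO incubated 24hr at 37C; then P450-Glo CYP3A4 substrate, 3uM final, 3hr; One-Glo luminescence.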

[20] = molecular target: Nuclear receptor subfamily 1 group I member 2 (Homo sapiens) (UniProt O75469); experiment: Human pregnane X receptor (PXR) activation by small molecules, qHTS assay (AID 1346985); also: nearly all actives have a fitted effect of over 40% in size
Procedure, shortened: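 DPX-2 cells (HepG2 co-transfected with a PXR response element and a CYP3A4-promoter luciferase construct) were seeded at 2,000 per well, rested 5 hr at 37C, then exposed to DMSO-dissolved compounds for 24 hr. Activation was read as luciferase luminescence.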
% is scaled to controls: 0 for no effect and ±100 for the full control effect.

N#CC(O)c1ccccc1 (stereo unspecified)
inactive: Potency [1] | Potency [2] | Potency [3] | Potency [4] | Potency [5] | Potency [6] | outcome [7] | outcome [8] | outcome [9] | Potency [10] | Potency [11] | Potency [12] | Potency [13]

Clc1ccccc1N1CCNCC1
inactive: Potency [1] | Potency [2] | Potency [3] | Potency [4] | Potency [6] | outcome [14] | outcome [7] | outcome [8] | outcome [9] | Potency [10] | Potency [11] | Potency [15] | Potency [12] | Potency [16] | Potency [17] | Potency [13]

CS(=O)(=O)c1cc(C(F)(F)F)ccc1C(=O)c1cnoc1C1CC1
inactive: Potency [1] | Potency [2] | Potency [3] | Potency [5] | Potency [6] | outcome [14] | outcome [7] | Potency [10] | Potency [11] | Potency [15] | Potency [16] | Potency [17] | Potency [13]

CC(=O)CCc1ccc2c(c1)OCO2
inactive: Potency [1] | Potency [2] | Potency [3] | Potency [4] | Potency [6] | outcome [14] | outcome [7] | outcome [8] | outcome [9] | Potency [10] | Potency [11] | Potency [15] | Potency [12] | Potency [16] | Potency [17] | Potency [13]

CCOP(=O)(N=C1SCCS1)OCC
inactive: Potency [1] | Potency [2] | Potency [3] | Potency [4] | Potency [5] | Potency [6] | outcome [7] | outcome [8] | outcome [9] | Potency [10] | Potency [11] | Potency [15] | Potency [16] | Potency [17]

O=S(=O)(O)C(F)(F)C(F)(F)C(F)(F)C(F)(F)C(F)(F)C(F)(F)F
inactive: Potency [1] | Potency [2] | Potency [3] | Potency [4] | Potency [6] | outcome [14] | outcome [7] | Potency [10] | Potency [11] | Potency [15] | Potency [12] | Potency [16] | Potency [17] | Potency [13]

COC(=O)C1=CCCN(C)C1
inactive: Potency [1] | Potency [2] | Potency [3] | Potency [4] | Potency [5] | Potency [6] | outcome [7] | Potency [10] | Potency [11] | Potency [15] | Potency [12] | Potency [16] | Potency [17] | Potency [13]

ClCC(Cl)(Cl)Cl
inactive: Potency [1] | Potency [2] | Potency [3] | Potency [4] | Potency [5] | Potency [6] | outcome [14] | Potency [10] | Potency [11] | Potency [15] | Potency [12] | Potency [17] | Potency [13]

C=C(C)[C@@H]1CC=C(C=O)CC1
inactive: Potency [1] | Potency [2] | Potency [3] | Potency [4] | Potency [5] | Potency [6] | outcome [14] | outcome [7] | Potency [10] | Potency [11] | Potency [16] | Potency [13]

O=C1OC(c2ccc(O)c(S(=O)(=O)O)c2)(c2ccc(O)c(S(=O)(=O)O)c2)c2c(Br)c(Br)c(Br)c(Br)c21
inactive: Potency [1] | Potency [2] | Potency [3] | Potency [4] | Potency [5] | Potency [6] | outcome [7] | Potency [10] | Potency [11] | Potency [15] | Potency [12] | Potency [16] | max activation [18] -0.923% | Potency [19] | Potency [20] | Potency [13]
